{
  "source": "PubChem BioAssay (NCATS)",
  "note": "Where “and” joins values, the source holds several entries; their conditions need not be identical. Equal entries are not always repeated. Records with an inconclusive call do not appear. Calls of active or inactive are those of the source. Calls follow the shape of the dose curve; as a rule, active = well fitted inhibition curve with a large enough effect in the main read-out, with a control signal flat (not every such curve was filed as active); inconclusive = small, poorly fitted or top-dose-only effect, or effect the other way, or a change in a side signal; inactive = no such curve, though single readings can be large or run the other way.",
  "data": [
    {"assay": "Nrf2 qHTS screen for inhibitors: Validation (AID 493153);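 as to activity change, negative = inhibition: A549 cells with ARE-driven firefly luciferase reporter reporting Nrf2 activity; % of control where 0% means no effect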", "conditions": "A549 ARE-Fluc reporter, 18-24 h; Potency: luciferase luminescence; viability change: measured here: cytotoxicity max response; luciferase luminescence, at 46.1 µM (top of the series); activity change, negative = inhibition: at the top concentration", "source_text": "NIH Molecular Libraries Probe Production Network [MLPCN] NIH Chemical Genomics Center [NCGC] MLPCN Grant: R03-MH092170-01 Assay Provider: Shyam Biswal, Johns Hopkins University Assay Overview: Nrf2 is a transcription factor that maintains cellular redox homoestasis and protects cells from xenobiotics. Nrf2 binds to the antioxidant response element (ARE) to induce gene expression of a broad spectrum of genes that encode for antioxidants. […] Finding a small molecule that act as an inhibitor of Nrf2 function would represent a novel therapeutic target that could lead to improvement in survival of patients undergoing chemo- and/or radio- therapy. 1. Shibata, T., et al., Genetic Alteration of Keap1 Confers Constitutive Nrf2 Activation and Resistance to Chemotherapy in Gallbladder Cancer. Gastroenterology, 2008. 2. Sjoblom, T., et al., The consensus coding sequences of human breast and colorectal cancers. Science, 2006. 314(5797): p. 268-74.\nAssay Protocol Summary: A concentration-response assay was performed with A549 ARE_Fluc cells which are suspended in 5% FBS OPTI-MEM. Five uL were dispensed into 1536-well white TC-treated plate using the Kalypsys dispenser to achieve a density of 5000 cells/well in all columns except column 1. The plate is incubated at 37deg C at 5% CO2 for 2 hours before 23 nL of compounds are added with the Kalypsys pin tool equipped with a 1,536-pin array containing 10-nL slotted pins (FP1S10, 0.457-mm diameter, 50.8 mm long; V&P Scientific). The control compounds Budesonide and Staurosporine are both added at a concentration of 2mM and Budesonide is also added as a 1:10 titration, starting at 200uM, to achieve dose-response. After an 18-24 hour incubation at 37deg C at 5% CO2, 5ul of medium is added to column 1. Afterwards 1ul of 5x of CellTiter-Fluor (Promega) is added to every well. The plate is then incubated at 37deg C at 5% CO2 for 30 minutes before they are read on the ViewLux (Perkin Elmer) for a fluorescent read Ex=405(10)/Em=525(10) for a 3 second exposure, 2x binning, and high gain. Then 3 uL of 3x BugLite is dispensed into all wells and the plate is incubated at ambient room temperature for 15 minutes. Afterwards another ViewLux read is performed using the clear filter to get a luminescent read with the settings of 40 second exposure, 2x binning, and high gain. Cytotoxicity is assessed through the first fluorescent read and then biochemical activity against Nrf2 is measured in the luminescent read.", "values": [
      {"smiles": "CN1CCc2cc(O)c(O)cc2C(c2ccccc2)C1", "note": "(stereo not given)", "activity change, negative = inhibition": "-1.6% (inactive)", "viability change": "-7.53%"},
      {"smiles": "CCc1c(C(=O)NCCc2ccc(N3CCCCC3)cc2)[nH]c2ccc(Cl)cc12", "viability change": "-7.76%", "activity change, negative = inhibition": "-14.1% (inactive)"},
      {"smiles": "C[N+]1(C)C2CC(OC(=O)[C@H](CO)c3ccccc3)CC1C1OC12", "note": "(stereo not given in full)", "Potency": "inactive", "viability change": "3.14% and -2.67%"},
      {"smiles": "CC1(C)CCC=[N+]1[O-]", "viability change": "-0.162%", "activity change, negative = inhibition": "-5.35% (inactive)"},
      {"smiles": "CN1[C@@H](CC(=O)c2ccccc2)CCC[C@H]1C[C@H](O)c1ccccc1", "activity change, negative = inhibition": "1.11% (inactive)", "viability change": "-11%"},
      {"smiles": "N#C/C(=C\\c1ccc(O)c(O)c1)C(=O)c1ccc(O)c(O)c1", "viability change": "-19.7%", "activity change, negative = inhibition": "26.6% (inactive)"},
      {"smiles": "NCCCCCCCCCCN", "activity change, negative = inhibition": "-1.62% (inactive)", "viability change": "-2.16%"},
      {"smiles": "CSc1nc(N)c2ncn([C@@H]3O[C@H](COP(=O)(O)OP(=O)(O)OP(=O)(O)O)[C@@H](O)[C@H]3O)c2n1", "viability change": "-1.62%", "activity change, negative = inhibition": "-11.6% (inactive)"},
      {"smiles": "COc1ccccc1CNCCCCCCNCCCCCCCCNCCCCCCNCc1ccccc1OC", "activity change, negative = inhibition": "38.2% (inactive)", "viability change": "-8.09%"},
      {"smiles": "N#C/C(=C\\c1ccc(O)c(O)c1)C(=O)NCc1ccccc1", "activity change, negative = inhibition": "9.83% (inactive)", "viability change": "-19.8%"},
      {"smiles": "NC(N)=NC(=O)c1nc(Cl)c(N2CCCCCC2)nc1N", "activity change, negative = inhibition": "0.988% (inactive)", "viability change": "-0.682%"},
      {"smiles": "C=C[C@H]1CN2CC[C@@H]1C[C@@H]2[C@@H](O)c1ccnc2ccc(OC)cc12", "viability change": "-1.39%", "activity change, negative = inhibition": "-3.85% (inactive)"},
      {"smiles": "CNc1ncnc2c1ncn2[C@@H]1O[C@H](CO)[C@@H](O)[C@H]1O", "viability change": "-0.614%", "activity change, negative = inhibition": "-6.42% (inactive)"},
      {"smiles": "COc1cc(SC)ccc1C(=O)N1CCC(Cc2ccccc2)CC1", "viability change": "1.59%", "activity change, negative = inhibition": "2.45% (inactive)"},
      {"smiles": "NC[C@@H]1O[C@H](C23CC4CC(CC(C4)C2)C3)Cc2c1ccc(O)c2O", "activity change, negative = inhibition": "-13.4% (inactive)", "viability change": "3.16%"},
      {"smiles": "C=C[C@@H]1CN2CC[C@@H]1C[C@H]2[C@H](O)c1ccnc2ccc(OC)cc12", "activity change, negative = inhibition": "-8.99% (inactive)", "viability change": "-4.66%"},
      {"smiles": "OCC1O[C@H](O)C(Cl)C(O)C1O", "note": "(stereo not given in full)", "viability change": "4.21%", "activity change, negative = inhibition": "15% (inactive)"},
      {"smiles": "CCN(CC)c1ncnc2c1ncn2[C@@H]1O[C@H](COP(=O)(O)OP(=O)(O)C(Br)(Br)P(=O)(O)O)[C@@H](O)[C@H]1O", "activity change, negative = inhibition": "-15% (inactive)", "viability change": "-6.83%"},
      {"smiles": "CCCN(CC1CC1)c1nc(C)nc(Nc2c(Cl)cc(Cl)cc2Cl)c1Cl", "activity change, negative = inhibition": "7.79% (inactive)", "viability change": "7.51%"},
      {"smiles": "CC1CN(S(=O)(=O)c2cccc3cnccc23)CCN1", "note": "(stereo not given)", "activity change, negative = inhibition": "-15.2% (inactive)", "viability change": "1.98%"}
    ]}
  ]
}
